Assay outcomes from PubChem.
NS1 inh = influenza NS1 inhibition; Potency, µM (doses to about 46.1 µM), for the others: at the highest dose activity, positive = more growth; hit rate 0.4% among 270,000; AID 2326; calls by dose curve; also: actives are rising curves; nearly all actives have a fitted effect of over 50% in size
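Compounds were scored for reversing the slow growth caused by influenza A NS1 in S. cerevisiae, measured by optical density at 600 nm. Assay medium contained 2% galactose at pH 6.0; NS1-free yeast of the same strain were the positive control.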
Pf growth 96h = P. falciparum growth inhibition at 96 hours; hit rate 6.9% among 320,000; Potency, µM (series often up to 28.7 µM), for inactives: at the highest dose activity change, negative = inhibition, usual class: inhibitors; P. falciparum luciferase reporter growth, 96 h; AID 504834; also: % is scaled to controls: 0 for no effect and ±100 for the full control effect
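Cell-based qHTS: luciferase-tagged P. falciparum in erythrocytes (2% hematocrit, 0.05% parasitemia final) incubated with compounds for 96 hours, 37 C, 5% CO2; luciferase detection reagent then added and luminescence measured.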
SARS PLP yeast = SARS-CoV PLP inhibition in yeast | S. cerevisiae expressing SARS-CoV PLpro, growth rescue | Potency, µM (top dose mostly 32.9 µM), inactives show top-dose activity, positive = growth rescue, most hits filed as activators | hit rate 0.19% among 330,000 | AID 485353; calls by dose curve; also: 0% is about no effect; nearly all actives have a fitted effect of over 55% in size
RE007 growth inh = less growth of the S. pombe RE007 Vpr strain; S. pombe RE007 Vpr strain, BacTiter-Glo ATP luminescence, 24 h; Potency, µM (titrated, usually from 92.2 µM), inactives show at the highest dose activity change, negative = less growth, actives largely listed as inhibitors; hit rate 0.21% among 360,000; active = well fitted falling curve with a large enough effect; inconclusive = small, poorly fitted or top-dose-only effect; inactive = no such curve, though single readings can be large or run the other way; also: % is scaled to controls: 0 for no effect and ±100 for the full control effect; nearly all actives have a fitted effect of over 50% in size
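Fission yeast RE007 carrying one integrated HIV-1 vpr copy, seeded at OD 0.01 in PMG+AL medium with 23 nL pinned compound. Grown 24 h at 30 degrees; viability read by BacTiter-Glo luminescence after 5 min.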
Pf growth 48h = P. falciparum growth inhibition at 48 hours (one generation); Potency, µM (series often up to 28.7 µM), inactives show top-dose activity change, negative = inhibition, most hits filed as inhibitors; hit rate 5.9% among 310,000; P. falciparum luciferase growth in erythrocytes, 48 h; also: % is scaled to controls: 0 for no effect and ±100 for the full control effect
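Read-out is firefly luciferase luminescence from an integrated reporter in P. falciparum, so falling signal marks reduced parasite growth. Infected erythrocytes were at 2% hematocrit and 0.1% parasitemia (final) in Albumax-supplemented RPMI 1640.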
An asterisk follows results filed as active; ? = inconclusive; . = no result given; [ ] = another dose, or the depositor's remark. Sampled rows, rich in hits. Any-hit rate of the full collection: about 9.5%. Unless noted, calls follow the shape of the dose curve; as a rule, active = well fitted inhibition curve with a large enough effect; inconclusive = small, poorly fitted or top-dose-only effect, or another doubt; inactive = no such curve, though single readings can be large or run the other way. Potency is read from the fitted curve at half-maximal effect.

SMILES	NS1 inh	Pf growth 96h	SARS PLP yeast	RE007 growth inh	Pf growth 48h
CN(CCOc1ccc(Br)cc1)CC(O)c1ccccc1 (stereo not given)	-4.3%	-13.3%	-0.4%	-9.7%	?
COC(=O)c1cn(NC(=O)c2cccnc2)c(=O)c2ccccc12	-1.2%	?	-1.2%	-4.8%	10.2%
COc1cc(-n2c(N)c(C(=O)NCc3ccco3)c3nc4ccccc4nc32)cc(OC)c1OC	16.1%	13.1µM*	16.3%	0.1%	11.7µM*
O=C(Cc1ccc(F)cc1)N[C@@H]1c2ccccc2CC[C@@H]1OCc1ccccc1	.	.	1.3%	6.6%	.
O=C(c1cc(C2CC2)on1)N1CCCC(N2CCN(c3ccc(F)cc3)CC2)C1 (stereo not given)	9.4%	-0.8%	1.8%	-7.7%	?
CC1CN(CC(=O)Nc2cccc(C(=O)Nc3cccc(C(F)(F)F)c3)c2)CC(C)O1 (stereo not given)	-48.2%	0.147µM*	-17.7%	1.0%	.
CC(C)CNC(=O)O	-1.0%	.	.	.	.
CCOC(=O)CC1(C)Oc2cc(Cl)ccc2N1S(=O)(=O)c1ccc(C)cc1 (stereo not given)	.	.	.	0.3%	.
CN(Cc1c(F)cccc1Cl)C(=O)c1cnc2ccccc2n1	-6.8%	8.4%	-4.1%	9.6%	?
COc1cccc(-c2sc3ccc(OC)cc3c2-c2ccc(O)cc2)c1	.	?	-4.4%	?	?
COc1cc(SC)ccc1C(=O)NCCOc1c(C)cc(C)cc1C	10.5%	4.65µM*	-6.6%	-13.0%	13.1µM*
CCOC(=O)c1c(C)n(CC(O)c2ccccc2)c2ccc(O)cc12 (stereo not given)	-16.4%	11.7µM*	3.2%	7.0%	11.7µM*
CCOC(=O)N/N=C(\C)c1ccccc1OC(F)F	9.3%	9.28µM*	-5.3%	20.0%	?
O=C(Nc1ccc2oc(-c3ccccc3F)nc2c1)c1cncc(Br)c1	-3.6%	.	0.2%	9.5%	8.28µM*
Cc1ccc[n+](CC(=O)Nc2cc(C(F)(F)F)ccc2N2CCOCC2)c1	.	?	-0.3%	-9.5%	2.08µM*
O=C(Nc1cc(Sc2ccccn2)cc([N+](=O)[O-])c1)c1cccc(Cl)c1	24.9%	20.4%	-8.1%	20.3%	9.28µM*
O=C(CN1CCC(C(O)(c2ccccc2)c2ccccc2)CC1)Nc1ccccc1	-4.2%	?	2.2%	14.8%	10.4µM*
COc1nc(NCCc2ccc(OC)c(OC)c2)nc(OC)n1	-0.9%	.	.	8.1%	-8.7%
CC(C)(C)C(=O)Nc1cccc(-c2nc3ccccc3[nH]2)c1	-4.1%	.	-6.6%	-13.1%	-1.0%
COc1ccc(CCNc2ncnc3cc(OC)c(OC)cc23)cc1OC	4.5%	-15.9%	1.3%	10.1%	13.1µM*
COc1ccc(CCC(C)NCc2ccccc2OC)cc1 (stereo not given)	8.0%	?	-3.1%	2.8%	?
O=c1[nH]c(=O)n2c(c1-c1ccccc1)OC(CBr)C2 (stereo not given)	.	.	.	-1.2%	.
CCCNC(=O)c1ccc(N2CCC3(CC2)CC(c2cccc(Br)c2)=NO3)c(N)c1	.	?	-24.1%	0.9%	11.7µM*
COc1ccc(-c2oc(=O)c3cc(OC)c(OC)cc3c2-c2cc(F)cc(OC)c2)cc1	.	2.94µM*	-26.6%	-2.6%	?
CC1CCC(NC(=O)CN(C)S(=O)(=O)c2ccc3c(c2)CCC(=O)N3)CC1 (stereo not given)	-0.4%	1.47µM*	-3.1%	-10.5%	-15.5%
SMILES	NS1 inh	Pf growth 96h	SARS PLP yeast	RE007 growth inh	Pf growth 48h
COCCCn1c(SCC(=O)N2CCOCC2)nc2cc(Cl)ccc2c1=O	.	-3.9%	-2.1%	5.0%	10.4µM*
CCCC(=O)NC(c1ccc(Cl)cc1Cl)c1ccc2cccnc2c1O (stereo not given)	-113.7%	17.0%	?	0.9%	?
COc1ccc(COCC(O)CN(Cc2ccco2)Cc2ccccc2O)cc1 (stereo not given)	-5.6%	4.65µM*	-0.3%	6.1%	8.28µM*
CCc1ccccc1-n1nnnc1SCC(=O)Nc1ccc(N2CCN(C)CC2)cc1	3.0%	?	-4.2%	-16.1%	14.7µM*
COc1ccc(NC(=O)/C(C#N)=C/c2cccnc2)c(OC)c1	6.4%	1.04µM*	-0.6%	13.8%	-20.3%
COc1ccc(N2CCN(CCCNC(=O)C(=O)c3c[nH]c4ccccc34)CC2)cc1	2.5%	2.08µM*	0.5%	-12.6%	3.7µM*
O=C(CSc1nnc(SCC(=O)c2ccco2)s1)c1ccco1	0.8%	0.0%	0.3%	-1.4%	-1.1%
CCN(CC)CCOc1ccc(/C(=C(\Cl)c2ccccc2)c2ccccc2)cc1	.	2.33µM*	.	18.1%	2.08µM*
O=C(Nc1cccc2ccccc12)c1csc([C@@H]2C[C@H](O)[C@@H](CO)O2)n1	.	.	.	-3.1%[18.4 µM]	.
CCc1cc(=O)oc2c3c(cc(OCC(=O)NCc4ccncc4)c12)OC(C)(C)CC3	-31.7%	?	-3.7%	-19.4%	10.4µM*
Cc1nnn(C23CC4CC(CC(CC(=O)Nc5cccc(F)c5)(C4)C2)C3)n1	-2.7%	4.7%	-0.6%	23.3%	?
O=C(COC(=O)CNC(=O)c1cccc(OC(F)F)c1)NNC(=O)c1ccccc1	.	?	-0.9%	-2.1%	-26.5%
COc1cccc(-c2csc(N3CCN(C(=S)Nc4cccc(Cl)c4)CC3)n2)c1	4.6%	-12.4%	-6.0%	10.2%	?
CN(C(=O)CN1CCCCCC1)c1c(N)n(Cc2ccccc2)c(=O)[nH]c1=O	.	-20.7%	.	1.5%	-1.4%
COc1ccc(CCNC(=O)CN(c2ccccc2OC)S(=O)(=O)c2ccc(C)cc2)cc1	.	99.7%	0.3%	7.6%	4.15µM*
N#Cc1cc(Cl)c(NCC2CCCO2)cc1C#N (stereo not given)	11.3%	?	2.9%	1.9%	7.0%
Cc1noc(/C=C/c2ccco2)c1S(=O)(=O)N1CCC(C(=O)N2CCc3ccccc3C2)CC1	8.5%	?	-3.7%	-4.6%	9.28µM*
COc1ccc(-n2cc(CNC3CCN(C)CC3)c(-c3cccc(F)c3)n2)cc1	1.6%	55.5%	0.3%	13.7%	1.47µM*
O=C(CCNC(=O)c1ccco1)NC(Cc1c[nH]c2ccccc12)C(=O)O (stereo not given)	.	36.3%	-3.0%	-3.6%	4.9%
CC(C)OCCCNC1=C(Cl)C(=O)c2ccccc2C1=O	-5.9%	4.15µM*	0.4%	?	2.94µM*
Cc1cccc(NC(=O)CSc2nc3ccccc3c3nc(CCc4c(C)n[nH]c4C)nn23)c1	?	18.9%	2.5%	5.6%	7.38µM*
Cc1ccccc1-n1c(CNc2ccccc2)nc2ccccc2c1=O	.	.	.	12.6%	.
CCOC(=O)N1CCN(C2CCCN(C(=O)c3ccccc3N(C)C)C2)CC1 (stereo not given)	-1.3%	15.5%	2.2%	-10.4%	?
COC(=O)C1=C(c2cccc(OCc3ccccc3)c2)C[C@@H]2CC[C@H]1N2C(=O)NCCOc1ccccc1Cl	.	?	4.6%	-5.3%	13.1µM*
O=C(Nc1ccccc1)c1cn(CCBr)cn1	.	.	.	-28.4%	.
